High-throughput results: PubChem, several laboratories
PLAP activator: human PLAP activation. P05187. purified PLAP enzyme, luminescent substrate read-out; active compounds read high. activation fold at 20 µM. hit rate 1.2% among 96,000. AID 696; in the data active = activation fold above about 2
Cav32 inh: blocks human Cav3.2 T-type calcium channel; O95180; Cav3.2-expressing cells, Fluo-4 calcium fluorescence FDSS; active compounds read low; B-score at 10 µM; hit rate 4% among 100,000; AID 449739;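 active = single-dose well whose peak fluorescence ratio is a statistical outlier from its plate by either plate-standardised score or position-corrected B-score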
PostGolgi yeast: growth inhibition of a yeast mutant, post-Golgi transport screen; post-Golgi transport phenotypic cell assay; inhibition, % at 10 µM; hit rate 0.9% among 98,000;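 note: yeast cells grown in 1536-well plates; yeast grown about 18 h at 30C before absorbance read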
DAT uptake mod: changed human dopamine transporter uptake under cocaine IC80 | B-score at 10 µM | AID 449768 | Q01959 | hit rate 1.3% among 110,000 | LLC-PK1 hDAT cells, [14C]-dopamine uptake with cocaine IC80; actives deviate in either direction;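 active = Z score or B-score, a plate-position-corrected score, falls beyond the plate's 99.7% confidence bounds, in either direction; inactive = both scores lie inside the 99.7% bounds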;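 note: scored against the spread of the other compound wells on the same plate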
Target sequence (Q01959 whole entry, looked up): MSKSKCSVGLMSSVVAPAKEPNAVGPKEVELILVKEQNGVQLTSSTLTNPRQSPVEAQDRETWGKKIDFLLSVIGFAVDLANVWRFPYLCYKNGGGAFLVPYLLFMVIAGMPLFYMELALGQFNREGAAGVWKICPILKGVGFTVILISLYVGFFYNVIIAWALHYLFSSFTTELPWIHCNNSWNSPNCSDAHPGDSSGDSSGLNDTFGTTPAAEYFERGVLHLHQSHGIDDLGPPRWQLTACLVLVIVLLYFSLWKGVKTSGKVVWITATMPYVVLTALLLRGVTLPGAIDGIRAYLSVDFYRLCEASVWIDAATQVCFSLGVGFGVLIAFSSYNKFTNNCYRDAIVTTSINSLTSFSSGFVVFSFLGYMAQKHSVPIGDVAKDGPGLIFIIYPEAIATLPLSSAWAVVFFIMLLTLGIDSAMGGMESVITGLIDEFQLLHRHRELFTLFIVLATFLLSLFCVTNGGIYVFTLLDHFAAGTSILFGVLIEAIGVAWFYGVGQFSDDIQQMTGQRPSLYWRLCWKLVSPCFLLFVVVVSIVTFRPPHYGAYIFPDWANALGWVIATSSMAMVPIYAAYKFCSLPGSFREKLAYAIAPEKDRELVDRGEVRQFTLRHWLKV
PostGolgi ctrl: yeast control strain growth, post-Golgi counter-screen; hit rate 5% among 98,000; inhibition, % at 10 µM; efflux-deficient yeast background strain, growth absorbance A615, 16 h
Starred values were filed as active, the others as inactive; / = not tested or not shown. In the library only some 9.6% were active in any assay of this set; here they are far more common. Cut-off read from the data, not from the text of the source, unless noted: active = inhibition above about 30%; inactive = the rest.

SMILES | PLAP activator | Cav32 inh | PostGolgi yeast | DAT uptake mod | PostGolgi ctrl
COC(C/C=C/[C@@H](O)[C@H](C)OCc1ccccc1)OC | / | 0.85 | / | -0.0023 | /
COc1ccc(N/C=C/C(=O)c2ccc(C)cc2)c([N+](=O)[O-])c1 | / | -1.7 | / | -0.2 | /
Cc1ccc(OCc2n[nH]c(=S)n2C2CCCCC2)cc1 | 1.4 | 0.026 | -2 | 1.3 | 41*
Cc1c(C#N)c(N=CN(C)C)c(C(=O)c2ccccc2)n1-c1ccc(Br)cc1 | 1.7 | -0.29 | -3 | -0.011 | 43*
O=C(CSc1cn(Cc2ccccc2)c2ccccc12)N1CCOCC1 | 1.2 | -0.42 | 13 | 0.069 | 23
Cc1cc(C(=O)NCCN2CCN(c3cccc(Cl)c3)CC2)n(-c2ccccc2)n1 | 1.6 | 0.28 | -2 | -0.19 | -4
COc1ccc(-c2nnc(Nc3nc4c(OC)cccc4s3)o2)cc1 | 2.3* | / | 5 | / | -5
Cc1ccc(C(C(=O)NCc2ccco2)N(C(=O)Cn2nnc3ccccc32)c2ccccc2)o1 (stereo not given) | 1.1 | / | -5 | 0.017 | -5
Cc1ccc2nc(N3CCN(Cc4ccc(F)cc4)C3=O)c(C)cc2c1 | 0.9 | -2.8 | -6 | 2.2* | 12
Cn1c(CNC(=O)Nc2ccccc2)nnc1SCc1ccccc1 | 1.1 | 0.65 | -2 | 0.98 | 2
Cc1onc(-c2ccccc2)c1C(=O)n1nnc2ccccc21 | 0.9 | 1.5 | 30 | 0.0024 | -7
CCOC(=O)NC(=O)CSc1nnnn1-c1ccc(Cl)cc1 | / | -0.24 | 10 | 0.026 | 12
Cc1cc(C)n(-c2nc3sc4c(c3c(=O)[nH]2)CCCC4)n1 | 1.6 | / | 99* | / | 98*
CCN1CCCC1CNC(=O)C1CCN(Cc2nc(-c3cccc(Br)c3)oc2C)CC1 (stereo not given) | 1.7 | / | 0 | / | 5
Cc1ccccc1Nc1nnc(SCc2cc([N+](=O)[O-])cc3c2OCOC3)s1 | 2* | -2.5 | 3 | 1.9 | 28
CCOC(=O)c1cccc(Nc2nc(-c3cccnc3)nc3ccccc23)c1 | 1.2 | / | 4 | / | 68*
Cc1ccccc1CS(=O)(=O)c1nnc([C@H](CC(C)C)NC(=O)OC(C)(C)C)o1 | 1 | -1.1 | 41* | -0.48 | 45*
Cn1nc(-c2ccccc2F)c2cc(C(=O)Nc3ccc4c(c3)OCCO4)sc21 | 1.6 | -0.24 | 20 | -3.7 | 52*
CC(=O)N(/N=C1\Sc2ccccc2C1=O)c1ccccc1 | 0.8 | -0.035 | 2 | -0.44 | 5
CCc1nnc(NC(=O)CSc2nnc(Cc3ccccc3)n2-c2ccccc2)s1 | 1.2 | -4.5* | -4 | 1 | 0
Cc1ccc(C)c(C(=O)NCCN(C)C)c1 | 0.9 | 1.1 | -7 | -0.19 | 9
CCC(CC)NC(=O)Cc1ccccc1OC | 0.8 | 0.87 | 2 | -0.33 | 1
CC1=CC(C)(C)N(S(=O)(=O)c2ccc(C)cc2)c2cc(C)ccc21 | 0.8 | -2.4 | -15 | -2* | 25
COc1ccc(/C=N/NC(=O)CSc2nnc(C)n2-c2ccccc2)c(OC)c1OC | 1.1 | / | 12 | -0.1 | -3
Cc1nn(-c2ccccc2)c(C)c1/C=N/NC(=O)c1cc(-c2ccc(Cl)s2)[nH]n1 | 1 | -3.5 | 54* | 0.63 | 46*
SMILES | PLAP activator | Cav32 inh | PostGolgi yeast | DAT uptake mod | PostGolgi ctrl
Cn1c(=O)[nH]c(=O)c2c1nc(SCCN1CCCCC1)n2CCCc1ccccc1 | 1.7 | 0.88 | -2 | -1.4 | -10
COc1ccc(OC)c(NC(=S)NCCC(c2ccccc2)c2ccccc2)c1 | / | -7.8* | / | 1 | /
C=CCc1ccc(OCC(O)CN2CCC(Cc3ccccc3)CC2)c(OC)c1 (stereo not given) | 1.7 | -4* | 98* | 0.067 | 63*
Cc1ccc(C(=O)N/N=C/c2ccc([N+](=O)[O-])s2)cc1 | 1 | -0.17 | -6 | 0.12 | 7
COCCNC(=O)Cc1cn(C)c2ccccc12 | 0.9 | 0.27 | -2 | -0.085 | 19
C(=C\c1ccccc1)/CSc1nnc(-c2ccncc2)n1Cc1ccco1 | 1.1 | -1.6 | -1 | 0.95 | 26
CCCCNc1ncnc2c1cnn2-c1ccccc1 | 1.1 | -3.5 | 5 | 1.5 | 15
Cc1cc(C)nc(/N=C(\N)C2=C(O)CC(C)(C)CC2=O)n1 | 1.5 | -0.17 | -4 | 0.21 | -1
CCCS(=O)(=O)c1nnnn1-c1cccc(OC)c1 | 1.3 | 1.4 | 55* | -0.51 | 29
O=C(/C=C/c1ccc(Cl)cc1)N1CCN(c2ccc(Cl)cc2[N+](=O)[O-])CC1 | 1.1 | -7.5* | -14 | 0.56 | 93*
CC1CCCN(c2nc3c(c(=O)[nH]c(=O)n3C)n2CCSc2nc3ccccc3o2)C1 (stereo not given) | 1.5 | 0.091 | 2 | 0.25 | 0
CC(C)(C(N)=O)N1CCN(c2ncc(C(F)(F)F)cc2Cl)CC1 | 1 | 0.04 | 0 | -0.34 | 18
CC1CCCC(C)N1C(=O)CSc1nnc(C2CCCCC2)o1 (stereo not given) | 1.8 | 0.29 | -3 | 1.7 | -4
O=[N+]([O-])c1cc(C(F)(F)F)ccc1N/N=C/c1cc2ccccc2nc1Cl | 1 | / | 44* | / | 12
Cc1cc(C(=O)CSc2nnc(-c3ccc(Cl)cc3)n2C)c(C)n1CC1CCCO1 (stereo not given) | 1.2 | 1.6 | 4 | -0.21 | 6
CCCCc1cc(=O)oc2cc(OCC(=O)N(CC)CC)c(Cl)cc12 | 1.4 | -3.1* | 6 | 0.99 | 10
CC(=O)Nc1c(NCC(C)C)c2ccccc2oc1=O | 0.8 | -1.1 | 4 | -1.4 | 10
O=C(COC(=O)c1ccccc1[N+](=O)[O-])c1ccc(C2CCCCC2)cc1 | 0.9 | -0.91 | -7 | -1.2 | 34*
O=c1ccc(NS(=O)(=O)c2ccc(Cl)cc2)cn1Cc1ccc(Cl)c(Cl)c1 | 1.2 | -4.4* | 2 | 1.4 | 9
O=S(=O)(CCN(CCS(=O)(=O)C(F)(F)F)CC1CCCO1)C(F)(F)F (stereo not given) | 1 | -3.5 | -3 | 0.53 | 15
COc1ccc(-c2nnc(NC(=O)c3ccc(F)cc3)o2)cc1 | 1.4 | / | 18 | / | 4
CCOC(=O)c1c(CN2CCC(C)CC2)oc2ccc(OC)cc12 | 1.6 | -4.2* | 1 | 1.8 | -5
Cc1nc2cc(-c3ccsc3-n3c(C)ccc3C)[nH]n2c(=O)c1Cl | 1 | -4.7* | -4 | -0.91 | 11
COc1ccc(OC)c(CN2CCN(C(=O)c3cccs3)CC2)c1 | 1.5 | -0.53 | 5 | 0.33 | 2
Cc1ccc2c(c1)c(C)c(C)n2CC(O)Cn1nnc2ccccc21 (stereo not given) | 1.6 | -4.7* | 18 | -2.1 | 22
OC(Cn1cncn1)c1ccc(Cl)cc1Cl (stereo not given) | 1.2 | -0.093 | 78* | -0.21 | 40*
CC(C)(C)[C@H]1C=C(C(N)=O)O[C@@H](OCc2ccc(CO)cc2)C1 | / | 0.31 | / | -0.017 | /
O=C1CSC(c2cn(-c3ccccc3)nc2-c2cccs2)N1CC1CCCO1 (stereo not given) | 1.4 | -5* | -14 | 2.7* | 20
